Records with an inconclusive call do not appear. Calls of active or inactive are those of the source. How the source made its calls: active means hit-call score of the fitted dose curve at least 0.9, where 1 is the maximum; inconclusive means response in the unintended direction; inactive means score below 0.9.
target: Estrogen receptor (Homo sapiens) (UniProt P03372); experiment: OT_ER_ERaERa_0480: Odyssey Thera (OT) 8-hour HEK293T Protein-Complementation Assay for Estrogen Receptor-alpha/-alpha Homodimer (AID 2283351);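 further: rise in fluorescence from reassembled reporter fragments on ERα LBD homodimer in nucleus or whole cell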
Protocol: OT_ER_ERaERa_0480 is a cell-based assay that uses HEK293T, a human kidney cell line, with measurements taken at 8 hours after chemical dosing in a 384-well plate.OT_ER_ERaERa_0480 is one of one assay component(s) measured or calculated from the OT_ER_ERaERa_0480 assay. It is designed to make measurements of protein fragment complementation, a form of binding reporter, as detected with fluorescence intensity signals by Protein-fragment Complementation technology.Data from the assay component OT_ER_ERaERa_0480 was analyzed into 1 assay endpoint. This assay endpoint, OT_ER_ERaERa_0480, was analyzed in the positive analysis fitting direction relative to DMSO as the negative control and baseline of activity. Using a type of binding reporter, measures of receptor for gain-of-signal activity can be used to understand the binding at the pathway-level as they relate to the gene ESR1. Furthermore, this assay endpoint can be referred to as a primary readout, because the performed assay has only produced 1 assay endpoint. To generalize the intended target to other relatable targets, this assay endpoint is annotated to the nuclear receptor intended target family, where the subfamily is steroidal.
Protein-fragment complementation assay, or PCA, is a method for the identification and quantification of protein-protein interactions. In the PCA, the proteins of interest ("bait" and "prey") are each covalently linked to fragments of a third protein (e.g. DHFR, which acts as a "reporter"). Interaction between the bait and the prey proteins brings the fragments of the reporter protein in close proximity to allow them to form a functional reporter protein whose activity can be measured. The OT ER alpha / ER alpha assay is a homodimer PCA of the ligand binding domain (amino acids 310-547) of human ER alpha stably expressed in HEK293T cells. […] Fluorescent signal in the basal state of the assay is very low and is primarily punctuate and cytoplasmic. Modulation of this assay is quantified as an increase in mean fluorescence intensity in the nucleus (for agonists) or in the nucleus and cytoplasm (antagonists) relative to vehicle controls, and can be quantified on a high content imaging device or a laser scanning cytometer. The latter instrument is favored for this assay because of the rapid mode of data acquisition, the ability to acquire data from the entire cell population in a well (as opposed to a fraction of the well on the high content devices) and the larger dynamic range typically achieved with this instrument. To assess sensitivity of the ER alpha/ER alpha LBD assay to ligand, cells were treated with the ER agonist 17 beta-estradiol (E2) in 10-point concentration- response format for 8 hours and monitored response on a laser scanning plate cytometer (Acumen eX3; TTP Lab Tech).

Sequence of Estrogen receptor (Homo sapiens) (P03372 whole entry, looked up, the tested form may be a part): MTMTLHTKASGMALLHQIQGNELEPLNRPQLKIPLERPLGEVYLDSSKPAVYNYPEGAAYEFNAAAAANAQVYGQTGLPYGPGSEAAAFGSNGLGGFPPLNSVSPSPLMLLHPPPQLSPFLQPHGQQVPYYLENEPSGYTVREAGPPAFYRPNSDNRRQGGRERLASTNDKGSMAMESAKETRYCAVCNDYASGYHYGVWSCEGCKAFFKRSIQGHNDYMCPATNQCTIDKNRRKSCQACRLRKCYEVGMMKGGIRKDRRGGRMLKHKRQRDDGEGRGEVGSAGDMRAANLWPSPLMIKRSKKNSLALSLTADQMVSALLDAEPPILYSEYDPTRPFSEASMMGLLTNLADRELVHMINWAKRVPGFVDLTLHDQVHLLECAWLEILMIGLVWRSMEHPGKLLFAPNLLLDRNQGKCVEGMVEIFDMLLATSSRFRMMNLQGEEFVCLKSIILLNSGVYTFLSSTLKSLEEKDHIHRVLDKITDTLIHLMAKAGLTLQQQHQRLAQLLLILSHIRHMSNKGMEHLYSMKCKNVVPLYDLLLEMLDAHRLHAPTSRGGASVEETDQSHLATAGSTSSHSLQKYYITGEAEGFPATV

outcome, inactive:
CCCCCCC(C)(C)C(=O)O, C=CC(C)(CCC=C(C)C)OC(C)=O (centres undefined), CCCCc1ccc2ccccc2c1S(=O)(=O)O, O=C(O)c1cccc(C(=O)O)n1, CCCCc1oc2ccccc2c1C(=O)c1cc(I)c(OCCN(CC)CC)c(I)c1, CCc1ccccc1O, NCc1cccc(CN)c1, CCCCCCCCCCCCOC(=O)c1cc(O)c(O)c(O)c1, CCCCCCCCCC=CCC1CC(=O)OC1=O (centres undefined), NC(=NCCCCCCN=C(N)/N=C(\N)Nc1ccc(Cl)cc1)/N=C(\N)Nc1ccc(Cl)cc1, Cc1cc(Cc2cc(C)cc(C(C)(C)C)c2O)c(O)c(C(C)(C)C)c1, N=C(N)c1ccc(OCCCCCOc2ccc(C(=N)N)cc2)cc1, NCCN, Cc1cc(C(=C2C=CC(=Nc3ccc(S(=O)(=O)O)cc3)C=C2)c2ccc(Nc3ccc(S(=O)(=O)O)cc3)cc2)cc(S(=O)(=O)O)c1N, COc1cc([N+](=O)[O-])ccc1N, CN(Cc1cnc2nc(N)nc(N)c2n1)c1ccc(C(=O)N[C@@H](CCC(=O)O)C(=O)O)cc1, CN(C)CCOC(c1ccccc1)c1ccccc1, CCCCCC(C)OC(=O)COc1ccc(Cl)c2cccnc12 (centres undefined)

AC50, active:
CCCCCCc1ccc(N)cc1 67.3 µM
